The source made the active and inactive calls.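 The calls were made as follows: active = fitted half-maximal concentration AC50 at or below ten times the highest valid tested dose, with signal falling as DNA is displaced (actives reach about 34 µM in these data); inconclusive = flat fit at moderate signal loss, or poor fit quality; inactive = the rest, including signal rising instead of falling.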
experiment: acridine orange-DNA binding displacement – biochemical, fluorescence polarization, cherry-picked samples, set 2, artefact control for KSHV LANA DNA-binding inhibitor project, dose response (AID 504727); conditions: series mostly up to 35 µM; activity change, negative = DNA displacement: at the top concentration;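 as to activity change, negative = DNA displacement: 0% = median of neutral control wells and -100% = mitoxantrone positive control wells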

Activity change, negative = DNA displacement, inactive:
CC(C(=O)O)N1C(=O)/C(=C/C=C/c2ccco2)SC1=S (stereo unspecified) 14.1%
O=C(O)c1ccc(-n2cccc2/C=C2/NC(=O)N(c3cccc(Cl)c3)C2=O)cc1 27%
O=C(CN1CC[C@@]2(O)CCCC[C@H]2[C@@H]1c1ccc(F)cc1)NCc1ccco1 -2.12%
O=C(CN1C(=O)/C(=C/c2ccco2)SC1=S)Nc1ccc(O)c(C(=O)O)c1 -5.04%
CC1=[N+](C)N(c2ccccc2)C(=O)C1N=C/C=C/c1ccccc1 (stereo unspecified) 2.35%
O=C(O)/C(=C\c1cccs1)Sc1nnc(-c2ccc(F)cc2)o1 3.86%
C/C(=N/NC(=O)c1cc(O)c(O)c(O)c1)c1ccc([N+](=O)[O-])cc1 2.7%
COc1cc(CN2CC(=O)N(c3cc(Cl)ccc3C)C2=S)cc(OC)c1OC 5.96%
Cc1noc(C)c1CSCC(=O)Nc1nc2c(F)cc(F)cc2s1 7.28%
O=C(NCC1CCCO1)c1cccc(S(=O)(=O)N(Cc2ccccc2)c2ccccc2)c1 (stereo unspecified) -1.69%
O=C(NCCN1CCN(C(=O)c2cccs2)CC1)c1cccs1 2.49%
Cc1cccc(Nc2nc(N)c([N+](=O)[O-])c(NCc3ccccc3)n2)c1 4.16%
C=CCn1c(C)cc(-c2csc(NC(=O)CCc3nc4ccccc4c(=O)[nH]3)n2)c1C 5.57%
COc1ccc(N=Nc2nc3ccc(Br)cc3n2C)cc1 -3.72%

AC50, active:
COc1ccc(C2C(C(=O)c3cccs3)=C(O)C(=O)N2c2nnc(C)s2)cc1OC (stereo unspecified) 21.6 µM
O=C(O)CCCCCn1c(SCC(=O)c2ccc(O)c(O)c2)nc2ccsc2c1=O 23.8 µM
